Screen size: about 5,500 compounds; about 2,000 (36%) were called active. Inconclusive results (about 18%) are left out. No stated cut-off is given here; in the data, active means normalized growth mostly below about 0.91 (no sharp cut-off); inconclusive means no clear call, values can overlap the other calls; inactive means mostly above about 0.92. Some of the results follow.
Assay: chemical genetic growth profiling, strain panel (AID 1159580);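 further: tested at 20 µM; growth read once vehicle control cultures reached saturation at 30 °C; 1 = growth at the plate median or of vehicle wells; lower values mean less growth of the strain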
Conditions: S. cerevisiae deletion strains, growth OD
[1] = locus YAL013W, strain DEP1, hits give low values
[2] = locus YBR229C, strain ROT2, hits give low values
[3] = locus YCL061C, strain MRC1, hits give low values
[4] = locus YDL101C, strain DUN1, hits give low values
[5] = locus YDR150W, strain NUM1, hits give low values
[6] = locus YEL061C, strain CIN8, hits give low values
[7] = locus YGR078C, strain PAC10, hits give low values
[8] = locus YGR229C, strain SMI1, hits give low values
[9] = locus YHR030C, strain SLT2, hits give low values
[10] = locus YHR087W, strain rtc3, hits give low values
[11] = locus YJR043C, strain POL32, hits give low values
[12] = locus YJR075W, strain HOC1, hits give low values
[13] = locus YLR039C, strain RIC1, hits give low values
[14] = locus YLR058C, strain SHM2 (second series), hits give low values
[15] = locus YLR085C, strain ARP6, hits give low values
[16] = locus YLR262C, strain YPT6, hits give low values
[17] = locus YML094W, strain GIM5, hits give low values
[18] = locus YMR219W, strain ESC1, hits give low values
[19] = locus YMR263W, strain SAP30, hits give low values
[20] = locus YNL153C, strain GIM3, hits give low values
[21] = locus YNL298W, strain CLA4 (second series), hits give low values
[22] = locus YNL322C, strain KRE1, hits give low values
[23] = locus YNR030W, strain Alg12, hits give low values
[24] = locus YOL006C, strain TOP1, hits give low values
[25] = locus YPL055C, strain LGE1, hits give low values
[26] = locus YPL241C, strain CIN2, hits give low values
[27] = locus YPR135W, strain CTF4, hits give low values

Measured: normalized growth

COC(=O)c1ccc(C#Cc2ccccc2)o1
active: [1] 0.9 | [2] 0.884 | [3] 0.771 | [4] 0.846 | locus YDL134C, strain PPH21, hits give low values 0.589 | [6] 0.713 | [7] 0.89 | [9] 0.323 | [10] 0.902 | locus YJL187C, strain SWE1, hits give low values 0.913 | [11] 0.822 | [12] 0.875 | locus YKL190W, strain CNB1, hits give low values 0.731 | [13] 0.55 | [15] 0.325 | [16] 0.584 | [17] 0.787 | [18] 0.88 | [19] 0.904 | [20] 0.815 | [21] 0.654 | [23] 0.793 | [24] 0.349 | [25] 0.767 | [26] 0.678 | [27] 0.457
inactive: [5] 0.834 | [8] 0.961 | [14] 0.992 | locus YNL128W, strain TEP1, hits give low values 0.927 | [22] 0.972

CN(C)/C=C/C(=O)c1ccc(C#Cc2ccccc2)cc1
inactive: locus YAR019C, strain CDC15, hits give low values 0.982 | locus YBL105C, strain PKC1, hits give low values 0.986 | locus YBR135W, strain CKS1, hits give low values 0.967 | locus YBR136W, strain MEC1, hits give low values 0.984 | locus YBR160W, strain CDC28, hits give low values 0.97 | locus YDL017W, strain CDC7, hits give low values 0.977 | locus YDL028C, strain MPS1, hits give low values 0.98 | [4] 0.982 | locus YDL108W, strain KIN28, hits give low values 0.986 | locus YDL132W, strain cdc53, hits give low values 0.968 | locus YDL214C, strain PRR2, hits give low values 0.987 | locus YDR052C, strain DBF4, hits give low values 0.974 | locus YDR054C, strain cdc34, hits give low values 0.975 | locus YDR226W, strain ADK1, hits give low values 0.972 | locus YDR477W, strain SNF1, hits give low values 0.958 | locus YER123W, strain YCK3, hits give low values 0.955 | locus YER133W, strain GLC7, hits give low values 0.981 | locus YFL009W, strain cdc4, hits give low values 0.965 | locus YFL029C, strain CAK1, hits give low values 0.976 | locus YFR003C, strain YPI1, hits give low values 0.993 | locus YFR019W, strain FAB1, hits give low values 0.981 | locus YFR028C, strain CDC14, hits give low values 0.98 | locus YGR040W, strain KSS1, hits give low values 0.967 | locus YGR052W, strain FMP48, hits give low values 1.08 | locus YGR092W, strain DBF2, hits give low values 1.01 | [9] 0.874 | locus YHR079C, strain IRE1, hits give low values 0.99 | locus YHR082C, strain KSP1, hits give low values 1.05 | locus YHR205W, strain SCH9, hits give low values 0.987 | locus YIL147C, strain SLN1, hits give low values 0.982 | locus YJL095W, strain BCK1, hits give low values 0.935 | locus YJL128C, strain PBS2, hits give low values 0.953 | locus YJL157C, strain FAR1, hits give low values 0.989 | locus YJR016C, strain ILV3, hits give low values 0.974 | locus YJR066W, strain TOR1 (second series), hits give low values 0.934 | locus YJR066W, strain TOR1, hits give low values 0.94 | locus YKL048C, strain ELM1, hits give low values 0.979 | locus YKL067W, strain YNK1, hits give low values 0.974 | locus YKL101W, strain HSL1, hits give low values 0.986 | locus YKL193C, strain SDS22, hits give low values 0.976 | locus YKL203C, strain TOR2, hits give low values 1 | locus YLR113W, strain HOG1, hits give low values 0.972 | locus YLR133W, strain CKI1, hits give low values 0.987 | locus YLR403W, strain SFP1, hits give low values 0.97 | locus YML070W, strain DAK1, hits give low values 0.967 | locus YMR001C, strain CDC5, hits give low values 0.984 | locus YMR205C, strain PFK2 (second series), hits give low values 0.994 | locus YMR277W, strain FCP1, hits give low values 0.973 | locus YNL006W, strain LST8, hits give low values 0.962 | locus YNL020C, strain ARK1, hits give low values 0.992 | locus YNL161W, strain CBK1, hits give low values 0.965 | locus YNL183C, strain NPR1, hits give low values 0.939 | locus YNL207W, strain RIO2, hits give low values 0.985 | locus YNL222W, strain SSU72, hits give low values 0.972 | locus YNL307C, strain MCK1 (second series), hits give low values 0.994 | locus YOL078W, strain AVO1, hits give low values 0.98 | locus YOL136C, strain PFK27, hits give low values 0.976 | locus YOR061W, strain CKA2, hits give low values 0.979 | locus YOR119C, strain RIO1, hits give low values 1.04 | locus YOR231W, strain MKK1, hits give low values 0.931 | locus YOR329C, strain SCD5, hits give low values 0.98 | locus YPL031C, strain PHO85, hits give low values 0.968 | locus YPL153C, strain RAD53, hits give low values 0.939 | locus YPL204W, strain HRR25, hits give low values 0.94 | locus YPL209C, strain IPL1, hits give low values 0.981 | locus YPL256C, strain CLN2, hits give low values 0.98 | locus YPR025C, strain CCL1, hits give low values 0.977 | locus YPR106W, strain ISR1, hits give low values 0.985 | locus YPR111W, strain DBF20, hits give low values 0.97 | strain NNK1, hits give low values 0.982 | strain TSCII, hits give low values 0.969

COC(=O)c1ccc(S(=O)(=O)NCc2ccccc2)n1C
inactive: [1] 1.01 | [2] 1.03 | [3] 1.02 | [4] 1.02 | [5] 1.03 | [6] 1.06 | [7] 1.02 | [8] 1.02 | [9] 1.09 | [10] 0.995 | [11] 1.06 | [12] 1.05 | [13] 1.02 | [14] 1.03 | [15] 1.04 | [16] 1.08 | [17] 1.01 | [18] 1.01 | [19] 1.01 | locus YMR307W, strain GAS1, hits give low values 1.1 | [20] 1.05 | [21] 1.03 | [22] 1.01 | [23] 1.04 | [24] 1.07 | [25] 0.991 | [26] 1.01 | [27] 1.15

— PubChem BioAssay AID1159580 (chemical genetic matrix, 2015)
